Inconclusive results are not listed. Active and inactive are the calls of the source. Unless noted, the call rests on the fitted dose curve; in most records, active means well fitted curve in the direction sought with a large enough effect in the repeat runs; inconclusive means weak or mixed curves; inactive means no such curve, though single readings can be large; an effect the other way counts as inactive or inconclusive.
Columns and labels:
[1] = target: Estrogen receptor (Homo sapiens) (UniProt P03372); assay: qHTS assay to identify small molecule antagonists of the estrogen receptor alpha (ER-alpha) signaling pathway (AID 743069; active means well fitted curve in the direction sought with a large enough effect in the signal ratio in the repeat runs, not every such curve was filed as active; the % refers to the signal ratio)
In short: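 HEK293 cells stably carrying an ER-alpha-UAS-bla beta-lactamase reporter were pre-cultured overnight in 2% charcoal-stripped FBS medium. Test compounds in DMSO were added together with 17beta-estradiol for 18 hr at 37C. Read-out was fluorescence after 2 hr with LiveBLAzer B/G FRET substrate at room temperature.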

[2] = qHTS assay to identify small molecule antagonists of the estrogen receptor alpha (ER-alpha) signaling pathway - cell viability counter screen (AID 743074; calls by dose curve; further: nearly all actives have a fitted effect of over 45% in size)
[3] = target: Estrogen receptor (Homo sapiens) (UniProt P03372); assay: qHTS assay to identify small molecule agonists of the estrogen receptor alpha (ER-alpha) signaling pathway (AID 743075; calls by dose curve)
[4] = target: Estrogen receptor (Homo sapiens) (UniProt P03372); assay: qHTS assay to identify small molecule agonists of the estrogen receptor alpha (ER-alpha) signaling pathway using the BG1 cell line (AID 743079); further: nearly all actives have a fitted effect of over 20% in size
[5] = qHTS assay to identify small molecule antagonists of the estrogen receptor alpha (ER-alpha) signaling pathway using the BG1 cell line (AID 743080; calls by dose curve;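 further: BG1 cells stimulated with 17beta-estradiol alongside compound; series mostly up to about 70 µM; nearly all actives have a fitted effect of over 25% in size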)
In short: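 BG1Luc4E2, endogenous ER-alpha, 4xERE-luc; 5 d charcoal-stripped FBS, phenol red free; 24 h plating; cpd + 17beta-estradiol 21.5 h, 37 C/5% CO2; CellTiter-Fluor viability 30 min, then ONE-Glo luciferase 30 min RT.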

[6] = qHTS assay to identify small molecule antagonists of the estrogen receptor alpha (ER-alpha) signaling pathway using the BG1 cell line - cell viability counter screen (AID 743081);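 further: compound given together with 17beta-estradiol as the ER stimulus; series mostly up to about 70 µM; nearly all actives have a fitted effect of over 45% in size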
Aromatase (Homo sapiens) = Aromatase (Homo sapiens) (UniProt P11511); assay: qHTS assay to identify aromatase inhibitors (AID 743083); further: series mostly up to about 70 µM; nearly all actives have a fitted effect of over 55% in size
[7] = qHTS assay to identify aromatase inhibitors - cell viability counter screen (AID 743084);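 further: cells stimulated with testosterone during compound exposure; nearly all actives have a fitted effect of over 55% in size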
[8] = target: Aryl hydrocarbon receptor (Homo sapiens) (UniProt P35869); assay: qHTS assay to identify small molecule that activate the aryl hydrocarbon receptor (AhR) signaling pathway (AID 743085);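 further: HG2L7.5c1 human HepG2 liver cells with stably integrated DRE-driven firefly reporter; series mostly up to about 70 µM; nearly all actives have a fitted effect of over 15% in size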
In short: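 Compounds were tested in HepG2 hepatocellular carcinoma cells harbouring a stably integrated luciferase gene under control of 20 DREs. Increased reporter signal after 24 h treatment at 37C was taken as AhR activation.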

[9] = qHTS assay to identify small molecule that activate the aryl hydrocarbon receptor (AhR) signaling pathway - cell viability counter screen (AID 743086);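 further: HepG2 liver cells carrying the AhR DRE luciferase reporter; series mostly up to about 70 µM; nearly all actives have a fitted effect of over 45% in size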
In short: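 HepG2-AhR-luc (HG2L7.5c1) cells, 4000/well, were preincubated 5 h at 37C, exposed to compound in qHTS format for 24 hr at 37C, then given CellTiter-Fluor for 30 min; viability was read as fluorescence in the reporter wells.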

[10] = target: Peroxisome proliferator-activated receptor gamma (Homo sapiens) (UniProt P37231); assay: qHTS assay to identify small molecule agonists of the peroxisome proliferator-activated receptor gamma (PPARg) signaling pathway (AID 743094; active means well fitted activation curve with a large enough effect in the signal ratio in the repeat runs, not every such curve was filed as active; the % refers to the signal ratio)
In short: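 GeneBLAzer PPARg UAS-bla HEK293H cells carrying a stably integrated beta-lactamase reporter were pre-incubated 5 h at 37C, then exposed to compounds in DMSO for 17 h at 37C; LiveBLAzer B/G FRET substrate was added for 1 h at room temperature and fluorescence read.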

[11] = target: Peroxisome proliferator-activated receptor gamma (Homo sapiens) (UniProt P37231); assay: qHTS assay to identify small molecule antagonists of the peroxisome proliferator-activated receptor gamma (PPARg) signaling pathway (AID 743191; calls by dose curve; further: series mostly up to about 63 µM; nearly all actives have a fitted effect of over 30% in size)
In short: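 GeneBLAzer PPARg UAS-bla HEK293H cells carrying a UAS-driven beta-lactamase reporter were plated at 3000 cells/well, preincubated 5 h at 37C, then given compound for 17 h at 37C; LiveBLAzer B/G FRET substrate was read after 1 h at room temperature.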

[12] = qHTS assay for small molecule agonists of the antioxidant response element (ARE) signaling pathway - cell viability counter screen (AID 743203; calls by dose curve; further: nearly all actives have a fitted effect of over 55% in size)
In short: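 CellSensor ARE-bla HepG2 cells, 2,000 per well, rested 5 hrs at 37C/5% CO2, then exposed to compound in DMSO for 16 hrs; viability read as CellTiter-Glo luminescence after 30 min at room temperature, in the reporter wells.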

[13] = qHTS assay for small molecule activators of the heat shock response signaling pathway - cell viability counter screen (AID 743209); further: nearly all actives have a fitted effect of over 50% in size
In short: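 CellSensor HSE-bla HeLa cells, plated overnight at 37 C/5% CO2, were exposed to compounds in DMSO for 5 h at 37 C. Viability was then read in the same wells by CellTiter-Glo luminescence after 30 min at room temperature.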

[14] = qHTS assay for small molecule activators of the heat shock response signaling pathway (AID 743210; active means well fitted activation curve with a large enough effect in the signal ratio in the repeat runs, with a control signal flat, not every such curve was filed as active; the % refers to the signal ratio; further: series mostly up to about 63 µM)
In short: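 HSE-bla HeLa cells (beta-lactamase reporter under heat shock response elements) were exposed to compounds for 5 h at 37 C, then loaded with LiveBLAzer B/G FRET substrate for 2.5 h at room temperature before fluorescence reading.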

[15] = qHTS assay to identify small molecule antagonists of the thyroid receptor (TR) signaling pathway (AID 743065); further: series mostly up to about 70 µM; nearly all actives have a fitted effect of over 55% in size
In short: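 GH3.TRE-Luc rat pituitary cells carrying two TR response elements driving luciferase were plated for 4 h, given compound plus 1 nM T3 (final), and incubated 23.5 h at 37 C. ONE-Glo luminescence measured reporter inhibition; CellTiter-Fluor fluorescence tracked cytotoxicity.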

[16] = system: thyroid hormone receptor (rat, GH3 cells); assay: qHTS assay to identify small molecule agonists of the thyroid receptor (TR) signaling pathway (AID 743066; calls by dose curve)
[17] = qHTS assay to identify small molecule antagonists of the peroxisome proliferator-activated receptor gamma (PPARg) signaling pathway - cell viability counter screen (AID 743194); further: nearly all actives have a fitted effect of over 55% in size
In short: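 PPARg-UAS-bla HEK293H cells were plated, rested 5 h at 37 C, then treated with compounds plus rosiglitazone (50 nM final) for 17 h at 37 C; viability was then read by CellTiter-Glo luminescence after 30 min at room temperature.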

[18] = qHTS assay for small molecule agonists of the antioxidant response element (ARE) signaling pathway (AID 743202; active means well fitted activation curve with a large enough effect in the signal ratio in the repeat runs, not every such curve was filed as active; the % refers to the signal ratio)
In short: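 Read-out: LiveBLAzer B/G FRET substrate fluorescence after 2 h at room temperature, following 16 h compound treatment at 37 C of HepG2 cells carrying an ARE-driven beta-lactamase reporter.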

Measured: Potency

Sequence of Peroxisome proliferator-activated receptor gamma (Homo sapiens) (P37231 whole entry, looked up): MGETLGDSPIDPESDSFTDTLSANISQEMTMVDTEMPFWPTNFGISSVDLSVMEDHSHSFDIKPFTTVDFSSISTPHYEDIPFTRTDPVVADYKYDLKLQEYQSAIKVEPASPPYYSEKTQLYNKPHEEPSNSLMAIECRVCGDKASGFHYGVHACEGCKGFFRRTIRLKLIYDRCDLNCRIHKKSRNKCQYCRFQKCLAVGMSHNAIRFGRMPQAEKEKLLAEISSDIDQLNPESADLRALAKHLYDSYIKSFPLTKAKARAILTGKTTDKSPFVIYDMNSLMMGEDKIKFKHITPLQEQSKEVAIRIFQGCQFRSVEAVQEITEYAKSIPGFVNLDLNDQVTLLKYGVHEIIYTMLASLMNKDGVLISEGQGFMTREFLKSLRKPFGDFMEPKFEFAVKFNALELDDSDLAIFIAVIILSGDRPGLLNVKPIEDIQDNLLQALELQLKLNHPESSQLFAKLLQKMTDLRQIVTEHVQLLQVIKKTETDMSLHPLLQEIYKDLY
Sequence of Estrogen receptor (Homo sapiens) (P03372 whole entry, looked up): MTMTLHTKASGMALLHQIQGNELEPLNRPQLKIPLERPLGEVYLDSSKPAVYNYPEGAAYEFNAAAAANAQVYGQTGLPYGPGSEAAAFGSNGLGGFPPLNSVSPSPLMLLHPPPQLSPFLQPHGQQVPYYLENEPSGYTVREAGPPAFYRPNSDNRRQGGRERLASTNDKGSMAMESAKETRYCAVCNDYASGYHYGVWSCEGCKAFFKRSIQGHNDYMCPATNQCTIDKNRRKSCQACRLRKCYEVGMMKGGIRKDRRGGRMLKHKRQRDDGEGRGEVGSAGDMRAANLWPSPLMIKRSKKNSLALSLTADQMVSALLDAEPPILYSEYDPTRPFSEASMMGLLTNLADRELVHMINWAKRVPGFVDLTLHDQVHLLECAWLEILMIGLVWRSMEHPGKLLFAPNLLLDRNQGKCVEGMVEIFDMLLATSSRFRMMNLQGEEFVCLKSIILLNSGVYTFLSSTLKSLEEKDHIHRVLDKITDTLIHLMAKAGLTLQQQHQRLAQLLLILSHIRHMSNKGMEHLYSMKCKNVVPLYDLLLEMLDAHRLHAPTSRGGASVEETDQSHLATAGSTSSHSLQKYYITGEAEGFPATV
Sequence of Aromatase (Homo sapiens) (P11511 whole entry, looked up): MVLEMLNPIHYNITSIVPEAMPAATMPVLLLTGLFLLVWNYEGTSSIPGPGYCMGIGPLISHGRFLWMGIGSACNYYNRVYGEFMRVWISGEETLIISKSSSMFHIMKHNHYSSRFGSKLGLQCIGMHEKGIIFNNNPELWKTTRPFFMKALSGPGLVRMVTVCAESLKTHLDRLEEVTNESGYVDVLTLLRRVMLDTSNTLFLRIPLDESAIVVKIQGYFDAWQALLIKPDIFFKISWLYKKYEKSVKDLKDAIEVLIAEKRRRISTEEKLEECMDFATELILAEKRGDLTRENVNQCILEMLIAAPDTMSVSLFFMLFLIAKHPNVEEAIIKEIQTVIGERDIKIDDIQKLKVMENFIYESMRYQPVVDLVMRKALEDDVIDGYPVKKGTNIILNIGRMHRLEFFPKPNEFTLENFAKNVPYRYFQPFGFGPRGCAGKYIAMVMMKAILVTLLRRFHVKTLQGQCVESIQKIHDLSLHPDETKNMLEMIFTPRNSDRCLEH
Sequence of Aryl hydrocarbon receptor (Homo sapiens) (P35869 whole entry, looked up): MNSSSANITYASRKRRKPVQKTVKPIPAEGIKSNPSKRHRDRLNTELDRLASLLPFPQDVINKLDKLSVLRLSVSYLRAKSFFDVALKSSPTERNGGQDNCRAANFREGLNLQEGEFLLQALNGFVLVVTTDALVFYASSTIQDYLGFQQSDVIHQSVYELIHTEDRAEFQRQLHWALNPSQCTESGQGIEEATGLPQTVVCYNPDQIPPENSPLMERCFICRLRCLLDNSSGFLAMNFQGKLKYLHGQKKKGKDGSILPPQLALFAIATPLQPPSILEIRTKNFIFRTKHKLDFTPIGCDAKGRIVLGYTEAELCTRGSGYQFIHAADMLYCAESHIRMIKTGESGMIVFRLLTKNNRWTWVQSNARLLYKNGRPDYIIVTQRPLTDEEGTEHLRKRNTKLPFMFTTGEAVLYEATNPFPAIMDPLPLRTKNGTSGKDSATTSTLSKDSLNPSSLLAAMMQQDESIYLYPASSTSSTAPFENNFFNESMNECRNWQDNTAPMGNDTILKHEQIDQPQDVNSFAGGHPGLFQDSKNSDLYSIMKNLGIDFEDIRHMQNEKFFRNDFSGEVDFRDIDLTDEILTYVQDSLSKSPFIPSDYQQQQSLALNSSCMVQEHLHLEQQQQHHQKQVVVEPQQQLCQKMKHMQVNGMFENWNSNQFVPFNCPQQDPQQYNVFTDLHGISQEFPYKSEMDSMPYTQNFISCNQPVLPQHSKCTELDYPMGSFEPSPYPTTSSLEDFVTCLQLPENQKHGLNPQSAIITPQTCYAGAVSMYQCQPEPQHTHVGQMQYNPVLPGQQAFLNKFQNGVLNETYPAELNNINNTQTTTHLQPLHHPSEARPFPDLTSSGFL

CC(CCl)OP(=O)(OC(C)CCl)OC(C)CCl (centres undefined)
not listed: [15] | [16] | [17] | [18]
inactive: all other assays above

CC(C)OP(=O)(CP(=O)(OC(C)C)OC(C)C)OC(C)C
not listed: [1]
inactive: all other assays above

CC(C)(C#N)c1cc(Cn2cncn2)cc(C(C)(C)C#N)c1
not listed: [1] | [3] | [4] | [5] | Aromatase (Homo sapiens) | [15] | [16]
inactive: all other assays above

CC1(C)CC(N)CC(C)(CN)C1 (centres undefined)
not listed: [8] | [18]
inactive: all other assays above

O=[N+]([O-])c1ccc2nc[nH]c2c1
not listed: [2] | [8] | [18]
inactive: all other assays above

O=S(=O)(O)c1ccccc1
not listed: [1] | [3] | [4] | [5] | [10] | [11] | [17] | [18]
inactive: all other assays above

COc1ccc(CCC(C)=O)cc1
not listed: [1] | [3] | [4] | [5] | [17] | [18]
inactive: all other assays above

CC1(C)OC[C@@H]2O[C@@]3(C(=O)O)OC(C)(C)O[C@H]3[C@@H]2O1
not listed: [1] | [3] | [4] | [5] | [14]
inactive: all other assays above

CCO[Si](CCCN)(OCC)OCC
not listed: [8] | [15] | [16] | [17] | [18]
inactive: all other assays above

COC(=O)CCCC(=O)OC
inactive: [15] | [16] | [2] | [6] | [9] | [18] | [12] | [13] | [14]

CCCCCCCCCCN
not listed: [1] | [2] | [3] | [4] | [5] | [10] | [11]
inactive: all other assays above

O=C(O)c1ccc(C(=O)O)c(C(=O)O)c1
not listed: [2]
inactive: all other assays above
